# In the supplement of paper PMC6555819:
# Tests used:
# Test in all cases: PBM binding z-score (relative to random genomic background probes); higher = stronger binding; sequences stand for … in GC…GCGATTGACAGCGTAGAATGAAGG
# [1] = system: RARb homodimer (NR concentration 270 nM)
# How it was run: (§1)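 On custom Agilent 4×180K arrays, double-stranded probes with 34-nt variable regions carried direct-repeat seeds, single-nucleotide variants, half-site ablations or random human genomic background. Ligand-free nuclear receptor dimers were applied for 1 h, and binding was read with antibodies against each partner (one per run). Binding z-scores come from regression-normalized fluorescence, with the random background probes as reference.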
# [2] = system: RARg:RXRa (NR concentration 270 nM, RXRa partner concentration 90 nM)
# How it was run: as §1
# [3] = system: RARg homodimer (NR concentration 270 nM)
# How it was run: as §1
# [4] = system: RXRa DBDmut IVT, anti-RXR (DBD mutation: RXRa K156A/R161A, NR concentration 90 nM)
# How it was run: as §1
# [5] = system: RXRa homodimer (NR concentration 180 nM)
# How it was run: as §1
# [6] = system: THRa:RXRa (NR concentration 90 nM, RXRa partner concentration 90 nM)
# How it was run: as §1
# [7] = system: THRa homodimer (NR concentration 90 nM)
# How it was run: as §1
# [8] = system: VDR homodimer (NR concentration 270 nM)
# How it was run: as §1
sequence,measurement,setting,value
ACTATTAATTGAGACGAGGGCAACCGATAGGTTG,PBM binding z-score,[1],1.56
same,PBM binding z-score,[2],0.73
same,PBM binding z-score,[3],0.967
same,PBM binding z-score,[4],0.688
same,PBM binding z-score,[5],0.753
same,PBM binding z-score,[6],1.33
same,PBM binding z-score,[7],1.03
same,PBM binding z-score,[8],1.64
TCCTGTAGATCAACAGGAGGTTAAGAAAGATCGA,PBM binding z-score,[1],0.374
same,PBM binding z-score,[2],0.894
same,PBM binding z-score,[3],0.158
same,PBM binding z-score,[4],-0.0672
same,PBM binding z-score,[5],0.88
same,PBM binding z-score,[6],0.931
same,PBM binding z-score,[7],-0.958
same,PBM binding z-score,[8],-0.104
TGAATGAGGTTAAAGATCAGTGAACGTGGCGTCG,PBM binding z-score,[1],0.903
same,PBM binding z-score,[2],2.48
same,PBM binding z-score,[3],1.37
same,PBM binding z-score,[4],1.33
same,PBM binding z-score,[5],3.74
same,PBM binding z-score,[6],2.58
same,PBM binding z-score,[7],0.429
same,PBM binding z-score,[8],0.435
CCGAGTAGGTTATGGTGCATTCAGGCAACGGTGA,PBM binding z-score,[1],1.06
same,PBM binding z-score,[2],0.337
same,PBM binding z-score,[3],0.381
same,PBM binding z-score,[4],0.527
same,PBM binding z-score,[5],0.5
same,PBM binding z-score,[6],0.6
same,PBM binding z-score,[7],0.468
same,PBM binding z-score,[8],0.619
AGAATCAGGTTATTAAGATCAGGGAATTGCGGTC,PBM binding z-score,[1],0.785
same,PBM binding z-score,[2],0.291
same,PBM binding z-score,[3],0.541
same,PBM binding z-score,[4],0.627
same,PBM binding z-score,[5],0.596
same,PBM binding z-score,[6],1.21
same,PBM binding z-score,[7],0.84
same,PBM binding z-score,[8],0.616
CGTCAAAGTTCAACTAAGGTAATGTAAAGCACGC,PBM binding z-score,[1],4.29
same,PBM binding z-score,[2],5.86
same,PBM binding z-score,[3],6.53
same,PBM binding z-score,[4],4.51
same,PBM binding z-score,[5],5.18
same,PBM binding z-score,[6],5.18
same,PBM binding z-score,[7],1.31
same,PBM binding z-score,[8],3.69
CTACCAAGGTGAACAAGTTCGTTGATTACTATTC,PBM binding z-score,[1],1.3
same,PBM binding z-score,[2],0.877
same,PBM binding z-score,[3],1.02
same,PBM binding z-score,[4],2.17
same,PBM binding z-score,[5],0.747
same,PBM binding z-score,[6],1.9
same,PBM binding z-score,[7],0.959
same,PBM binding z-score,[8],3.6
GGAACGAGGGCTTTCGAGTTGATAGCATGGCGAT,PBM binding z-score,[1],-0.798
same,PBM binding z-score,[2],-0.258
same,PBM binding z-score,[3],-0.353
same,PBM binding z-score,[4],0.228
same,PBM binding z-score,[5],-0.0785
same,PBM binding z-score,[6],0.893
same,PBM binding z-score,[7],-0.983
same,PBM binding z-score,[8],0.344
TCTTGTAGATCAACAGGAGGTTAAAAAAGATCGA,PBM binding z-score,[1],0.404
same,PBM binding z-score,[2],0.947
same,PBM binding z-score,[3],0.461
same,PBM binding z-score,[4],0.247
same,PBM binding z-score,[5],0.896
same,PBM binding z-score,[6],0.886
same,PBM binding z-score,[7],-0.654
same,PBM binding z-score,[8],0.215
TCTTGTAGAGCAATAGAGGTTAAGAAAGTGCGCT,PBM binding z-score,[1],0.76
same,PBM binding z-score,[2],0.413
same,PBM binding z-score,[3],0.158
same,PBM binding z-score,[4],-0.107
same,PBM binding z-score,[5],0.858
same,PBM binding z-score,[6],1.76
same,PBM binding z-score,[7],-1.07
same,PBM binding z-score,[8],-0.332
GCTCGGAGGACATGGTCAGAGCTTTGTCCGTAGA,PBM binding z-score,[1],0.143
same,PBM binding z-score,[2],-0.271
same,PBM binding z-score,[3],0.158
same,PBM binding z-score,[4],-0.383
same,PBM binding z-score,[5],-0.444
same,PBM binding z-score,[6],0.524
same,PBM binding z-score,[7],-0.306
same,PBM binding z-score,[8],-0.849
TGTCAAAGTTCAAAGGTAGCGTAAGTATCCACAC,PBM binding z-score,[1],3.86
same,PBM binding z-score,[2],5.84
same,PBM binding z-score,[3],5.8
same,PBM binding z-score,[4],4.41
same,PBM binding z-score,[5],6.07
same,PBM binding z-score,[6],2.76
same,PBM binding z-score,[7],-0.0719
same,PBM binding z-score,[8],3.39
CCGACTGGGGCAGATAGGTTACCATACCATCCGG,PBM binding z-score,[1],0.817
same,PBM binding z-score,[2],0.424
same,PBM binding z-score,[3],0.518
same,PBM binding z-score,[4],-0.658
same,PBM binding z-score,[5],0.262
same,PBM binding z-score,[6],-0.181
same,PBM binding z-score,[7],-0.391
same,PBM binding z-score,[8],-0.573
CCTACTTGGCCACGAAAGGTCATTGATTCAGTGA,PBM binding z-score,[1],4.61
same,PBM binding z-score,[2],4.77
same,PBM binding z-score,[3],4.41
same,PBM binding z-score,[4],1.36
same,PBM binding z-score,[5],5.16
same,PBM binding z-score,[6],3.44
same,PBM binding z-score,[7],1.3
same,PBM binding z-score,[8],2.78
GGAACGAGGGCAAAGTTGAAAGCATCTGTCGACG,PBM binding z-score,[1],1.51
same,PBM binding z-score,[2],2.59
same,PBM binding z-score,[3],1.86
same,PBM binding z-score,[4],2.79
same,PBM binding z-score,[5],2.88
same,PBM binding z-score,[6],1.59
same,PBM binding z-score,[7],-0.341
same,PBM binding z-score,[8],0.999
TCATATAGGTAGTACAGGTGAAAGTCGGCATCTA,PBM binding z-score,[1],0.475
same,PBM binding z-score,[2],0.549
same,PBM binding z-score,[3],0.317
same,PBM binding z-score,[4],1.32
same,PBM binding z-score,[5],1.02
same,PBM binding z-score,[6],0.404
same,PBM binding z-score,[7],0.361
same,PBM binding z-score,[8],0.606
CGAAATAGGTCATTGACAGGACAGTGAATAGTAA,PBM binding z-score,[1],3.34
same,PBM binding z-score,[2],5.81
same,PBM binding z-score,[3],4.98
same,PBM binding z-score,[4],2.23
same,PBM binding z-score,[5],4.21
same,PBM binding z-score,[6],3.01
same,PBM binding z-score,[7],0.329
same,PBM binding z-score,[8],1.15
GAAACGAGGGCAAGTTGATAGCAGAGTTTGATGG,PBM binding z-score,[1],1.68
same,PBM binding z-score,[2],1.6
same,PBM binding z-score,[3],1.94
same,PBM binding z-score,[4],2.43
same,PBM binding z-score,[5],1.02
same,PBM binding z-score,[6],1.41
same,PBM binding z-score,[7],0.0214
same,PBM binding z-score,[8],1.97
TCGAGTAGGTTACCAATGGGGCAATCAGCTTTCT,PBM binding z-score,[1],0.687
same,PBM binding z-score,[2],1.67
same,PBM binding z-score,[3],0.463
same,PBM binding z-score,[4],0.325
same,PBM binding z-score,[5],0.707
same,PBM binding z-score,[6],0.302
same,PBM binding z-score,[7],-0.774
same,PBM binding z-score,[8],-0.712
AGAATGAGGTTATACGTATATCAGGGAAGAAAGT,PBM binding z-score,[1],0.94
same,PBM binding z-score,[2],1.77
same,PBM binding z-score,[3],1.35
same,PBM binding z-score,[4],1.42
same,PBM binding z-score,[5],2.34
same,PBM binding z-score,[6],2.5
same,PBM binding z-score,[7],0.645
same,PBM binding z-score,[8],0.832
TCTCGAAGGACACGAAAGGTCAGAGCTCGACATC,PBM binding z-score,[1],4.81
same,PBM binding z-score,[2],4.59
same,PBM binding z-score,[3],4.73
same,PBM binding z-score,[4],1.37
same,PBM binding z-score,[5],4.17
same,PBM binding z-score,[6],3.39
same,PBM binding z-score,[7],0.878
same,PBM binding z-score,[8],0.702
CGAACTAGGTCATTGACGGGACAGTGAATAGTAA,PBM binding z-score,[1],2.6
same,PBM binding z-score,[2],4.41
same,PBM binding z-score,[3],4.35
same,PBM binding z-score,[4],2.41
same,PBM binding z-score,[5],2.61
same,PBM binding z-score,[6],2.63
same,PBM binding z-score,[7],0.664
same,PBM binding z-score,[8],0.927
CTTGAAAGGTCGTGCTCAGGTGAGTATACCAAAC,PBM binding z-score,[1],2.75
same,PBM binding z-score,[2],5.02
same,PBM binding z-score,[3],3.64
same,PBM binding z-score,[4],2.21
same,PBM binding z-score,[5],5.06
same,PBM binding z-score,[6],4.21
same,PBM binding z-score,[7],0.803
same,PBM binding z-score,[8],1.03
CCTGCTAGGTCAATGGTCGGCTAAAGCAGCTCGC,PBM binding z-score,[1],2.9
same,PBM binding z-score,[2],3.87
same,PBM binding z-score,[3],4.16
same,PBM binding z-score,[4],1.74
same,PBM binding z-score,[5],1.88
same,PBM binding z-score,[6],2.42
same,PBM binding z-score,[7],0.749
same,PBM binding z-score,[8],0.149
GGAACGAGGGGAAGTTGATAGCAGAGTTTGATGG,PBM binding z-score,[1],0.255
same,PBM binding z-score,[2],-0.0496
same,PBM binding z-score,[3],-0.0365
same,PBM binding z-score,[4],0.431
same,PBM binding z-score,[5],0.0141
same,PBM binding z-score,[6],-0.105
same,PBM binding z-score,[7],0.182
same,PBM binding z-score,[8],0.565
CCTAGTTGGTCAGAAGGTCACACACCGGATATGA,PBM binding z-score,[1],4.46
same,PBM binding z-score,[2],4.85
same,PBM binding z-score,[3],4.38
same,PBM binding z-score,[4],0.926
same,PBM binding z-score,[5],4.4
same,PBM binding z-score,[6],3.12
same,PBM binding z-score,[7],1.59
same,PBM binding z-score,[8],2.21
ACTAGCAGGCCAAGGGTCACTCAGGATTAGTCCG,PBM binding z-score,[1],3.78
same,PBM binding z-score,[2],4.35
same,PBM binding z-score,[3],3.59
same,PBM binding z-score,[4],0.461
same,PBM binding z-score,[5],4.24
same,PBM binding z-score,[6],2.7
same,PBM binding z-score,[7],0.0494
same,PBM binding z-score,[8],1.22
GCTATTAGTTGAAAGGGCTACCGAATGATTCTCG,PBM binding z-score,[1],0.228
same,PBM binding z-score,[2],-0.023
same,PBM binding z-score,[3],0.197
same,PBM binding z-score,[4],0.703
same,PBM binding z-score,[5],0.0628
same,PBM binding z-score,[6],-0.589
same,PBM binding z-score,[7],-0.623
same,PBM binding z-score,[8],-0.485
